Assay outcomes as filed in PubChem.
Rows were chosen to be rich in hits. Some 9.3% of all compounds tested hit in one or more screens of this group.
Rab9 prom act: activates the Rab9 promoter | Huh7 Rab9 promoter-luciferase reporter, luminescence, 24 h | Potency, µM (titrated, usually from 9.22 µM), most hits filed as activators | 2.8% of 320,000 active; note: nearly all actives have a fitted effect of over 60% in size
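Rab9 promoter-driven luciferase in stably transfected Huh7 cells; 1500 cells/well rested 2 h, exposed to compound in DMSO for 24 h at 37 °C, 5% CO2. Luminescence read 10 min after adding luciferase reagent at ambient temperature.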
NPC1 prom act: activators of NPC1 promoter | Huh7 NPC1 promoter luciferase reporter, 24 h | Potency, µM (highest dose often 9.22 µM), most hits filed as activators | 2.4% of 320,000 active; note: nearly all actives have a fitted effect of over 60% in size
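Luminescence from an NPC1 promoter-driven luciferase reporter in stably transfected Huh7 cells was measured after 24 h compound treatment at 37 °C, followed by 10 min ambient incubation with luciferase detection reagent.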
FLuc counter: counter-screen for miR-21 project: firefly luciferase inhibitors or activators. 6.9% of 360,000 active. purified FLuc, Km substrates, luminescence inhibition. Potency, µM (top dose mostly 57.5 µM), usual class: inhibitors. AID 588342; note: nearly all actives have a fitted effect of over 55% in size
Target sequence (P08659 whole entry, looked up): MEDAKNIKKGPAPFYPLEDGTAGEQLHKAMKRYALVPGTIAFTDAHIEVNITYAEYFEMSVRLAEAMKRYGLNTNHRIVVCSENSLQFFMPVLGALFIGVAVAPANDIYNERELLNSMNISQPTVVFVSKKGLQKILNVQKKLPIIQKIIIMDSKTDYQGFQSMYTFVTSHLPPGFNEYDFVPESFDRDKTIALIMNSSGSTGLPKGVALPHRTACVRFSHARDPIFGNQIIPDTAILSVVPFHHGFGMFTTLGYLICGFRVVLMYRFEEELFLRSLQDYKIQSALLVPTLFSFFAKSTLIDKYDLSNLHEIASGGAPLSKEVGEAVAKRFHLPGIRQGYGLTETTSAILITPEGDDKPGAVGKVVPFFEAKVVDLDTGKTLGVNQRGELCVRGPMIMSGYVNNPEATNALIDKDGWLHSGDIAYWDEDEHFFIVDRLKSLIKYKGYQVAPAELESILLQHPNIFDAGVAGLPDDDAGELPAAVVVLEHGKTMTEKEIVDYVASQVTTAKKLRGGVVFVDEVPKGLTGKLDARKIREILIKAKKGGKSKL
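Purified P. pyralis luciferase (10nM final) with 10uM D-luciferin and 10uM ATP (Km levels) in 50mM Tris acetate pH 7.5, 10mM Mg acetate, 0.01% Tween-20, 0.05% BSA; qHTS 6-point titration, ~60 µM downward; luminescence read.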
ELG1 genotoxic: induces genotoxicity in HEK293T cells with luciferase-tagged ELG1 | HEK293T ELG1-luciferase reporter, luminescence, 16 h | Potency, µM (titrated, usually from 46 µM), usual class: activators | 1.3% of 330,000 active; note: nearly all actives have a fitted effect of over 60% in size
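Genotoxicity was scored as increased ELG1-luciferase reporter signal, measured by ONE-Glo luminescence (30 min, room temperature). Compound or vehicle exposure of the HEK293T reporter cells lasted 16 hr at 37°C.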
ELG1 repair inh: inhibitors of ELG1-dependent DNA repair in HEK293T cells. Potency, µM (titrated, usually from 46.1 µM), hits mostly inhibitors. HEK293T ELG1-luciferase reporter, luminescence, 16 h; DNA damage induced by 5-fluorouridine. 2.3% of 330,000 active; note: nearly all actives have a fitted effect of over 55% in size
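Overnight (16 hr) co-exposure of 2,000 cells/well to 5-fluorouridine and compound at 37 °C preceded detection. Luciferase was quantified via ONE-Glo luminescence; loss of signal denotes inhibition.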
SMN2 splice enh: SMN2 splice variant enhancement; Potency, µM (series often up to 46.1 µM), hits mostly activators; HEK293 SMN2-luciferase splicing reporter, luminescence, 30-36 h; AID 1458; 2.8% of 210,000 active; note: nearly all actives have a fitted effect of over 55% in size
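qHTS luciferase splicing reporter: luminescence rises when SMN2 exon 7 is included in transfected HEK293 cells. Compound exposure lasted 30-36 h at 37C, with 4.5 mM final sodium butyrate as control, followed by a ONE-Glo read.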
A number is an active result; . = inactive; ? = inconclusive; / = no result given; [ ] = another dose, or the depositor's remark. Calls come from the whole dose curve; as a rule, active = well fitted curve in the direction sought with a large enough effect; inconclusive = small, poorly fitted or top-dose-only effect, or another doubt; inactive = no such curve, though single readings can be large; an effect the other way counts as inactive or inconclusive.

SMILES	Rab9 prom act	NPC1 prom act	FLuc counter	ELG1 genotoxic	ELG1 repair inh	SMN2 splice enh
CCc1ccccc1Nc1cc(C(=O)NCc2ccccn2)c2ccccc2n1	.	.	16.9µM	.	?	.
CS(=O)Cc1cc(Sc2ccccc2)nc(-c2cccnc2)n1 (configuration not stated)	.	.	.	.	.	.
COc1ccc(/C(C)=N\NS(=O)(=O)c2ccccc2)cc1OC	.	.	.	.	.	.
CCOC(=O)c1cc2c(=O)n3ccccc3nc2n(CC2CCCO2)c1=NC(=O)c1ccc(C)cc1 (configuration not stated)	/	/	.	/	/	.
Cn1c(O)c(C(C#N)=C2N=c3ccccc3=N2)c2ccccc21	.	.	9.5µM	.	.	.
c1ccc(C2=Nn3c(nnc3-c3ccco3)SC2)cc1	.	.	.	.	?	.
COc1ccc(C(=O)N/N=C(/C)c2cccc(NC(=O)c3ccncc3)c2)cc1OC	.	.	?	.	?	/
C=CCc1cccc(C=Nc2c[nH]c(=O)[nH]c2=O)c1O	.	.	.	.	.	/
Cc1ccc2nc(C)/c(=N\O)c(C)nc2c1	.	.	?	?	?	.
CSc1ncc(-c2ccc(Cl)cc2)[nH]1	3.16µM	3.16µM	9.53µM	?	?	/
COc1ccc(N/C=C\C(=O)c2ccc(C)cc2)cc1OC	3.5µM	?	5.4µM	?	?	.
COc1ccc(CCN2CC(C(=O)N3CCSCC3)CCC2=O)cc1 (configuration not stated)	.	.	.	.	.	/
COCCC(=O)N1CCc2ccc(NC(=O)c3ccc(C(F)(F)F)cc3)cc2C1	.	.	13µM	.	13µM	/
Cc1ccccc1OCc1nc2ccccc2c(=O)n1/N=C/c1ccco1	.	.	?	.	?	.
O=C(Nc1ccc(C(=O)O)cc1)/C(=C\c1ccc2c(c1)OCO2)NC(=O)c1ccc(Br)o1	.	.	.	.	.	.
COc1cc(/C=C(\C#N)C(N)=O)cc(CSc2nc3ccccc3s2)c1O	/	/	/	/	/	.
COC(=O)c1c(NC(=O)CN2CCC3(O)CCCCC3C2c2ccc(F)cc2)sc(C)c1C (configuration not stated)	.	.	.	.	.	.
Cc1ccccc1NC(=O)Cn1c(=O)n(Cc2ccc3c(c2)OCO3)c(=O)c2ccccc21	/	/	.	/	/	.
COc1ccc(OCc2cc(C(=O)NCC(C)Oc3cccnc3)no2)c(Cl)c1 (configuration not stated)	?	?	15µM	.	.	/
Cc1cccc(-n2c(CCCN3C(=O)c4ccccc4C3=O)nc3ccccc3c2=O)n1	.	.	.	23µM	.	.
CN(C)Cc1nnnn1-c1cccc(-n2nnnc2CN(C)C)c1	.	.	.	.	.	/
Oc1ccc(/C=N/NC(=S)Nc2cccnc2)c(O)c1	.	.	21.3µM	?	.	.
O=S(=O)(NCCc1csc(-c2ccc(F)cc2)n1)c1ccc(Cl)cc1	/	/	.	/	/	/
COc1ccc(-c2noc(C(C)NC(=O)c3ccco3)n2)cc1OC (configuration not stated)	.	.	.	.	.	/
COc1cc2c(C#N)c(N3CCN(c4ccccc4OC)CC3)nc(N)c2c(N)n1	.	.	24µM	.	9.2µM	.
SMILES	Rab9 prom act	NPC1 prom act	FLuc counter	ELG1 genotoxic	ELG1 repair inh	SMN2 splice enh
Cc1nc2ccn(Cc3ccccc3)c(=O)c2cc1C(=O)N1CCN(c2ccccc2)CC1	.	.	.	.	8.2µM	/
CCOc1ccccc1NC(=O)COC(=O)C1CC(=O)N(c2c(C)cccc2C)C1 (configuration not stated)	.	.	.	.	.	/
O=C(C1CCN(S(=O)(=O)Cc2ccccc2)CC1)N1CCN(c2ccccc2)CC1	/	/	.	/	/	/
CCOC(=O)CN(c1ccccn1)S(=O)(=O)c1ccc(OC)cc1	.	.	.	.	.	/
COc1ccc(OC)c(Nc2nc3ccc(C)cc3n3cnnc23)c1	.	.	.	.	8.2µM	/
COc1ccc(C2C(O)C(c3c[nH]c4ccccc34)=NN2C(=O)CCl)cc1 (configuration not stated)	.	.	.	.	8.2µM	/
COc1ccc(OC)c(NC(=O)COC(=O)CCc2nc3ccccc3c(=O)[nH]2)c1	/	/	/	.	.	/
CCN(CC(=O)Nc1ccc2c(c1)OCCO2)C(=O)c1ccccc1Br	/	/	/	.	?	/
COc1ccccc1CNC(=O)[C@H](C)NC(=O)C1CCN(C(=O)[C@H](CCSC)NC(=O)OC(C)(C)C)CC1	.	.	.	.	.	/
Nc1nc(SCC(=O)C23CC4CC(CC(C4)C2)C3)n[nH]1	.	.	.	.	.	.
N#Cc1ccccc1OCc1nnc(-c2ccccc2Br)o1	1.41µM	2µM	5.36µM	?	?	/
CCOC(=O)CNC(=O)CSc1nnc(NC(=O)c2ccc3c(c2)OCO3)s1	3.2µM	3.5µM	0.95µM	3.3µM	?	/
Oc1ccc(/C=N/NC(=S)Nc2cccnc2)c(O)c1O	.	.	19µM	.	14.6µM	/
Cc1ccc(C(=O)Nc2ccc(C(=O)N/N=C/c3ccc(C)o3)cc2)cc1	.	.	?	.	?	/
CCOc1ccc(NC(=O)CS(=O)CC(=O)N(CC(=O)NC(C)(C)C)C2CCCC2)cc1 (configuration not stated)	.	.	.	.	.	/
Cc1ccc(NC(=O)c2ccc(CNc3c(N4CCC(C)CC4)c(=O)c3=O)cc2)cc1	.	.	?	.	.	/
S=C(NCCc1ccccc1)NC1CCCCCC1	3.16µM	2.51µM	10.7µM	8.2µM	?	12.6µM
CCc1ccc(OCc2ccc(C(=O)OC)o2)cc1	?	?	16.9µM	?	?	/
O=C(Nc1ccccn1)c1cc(-c2cccc(Cl)c2)nc2ccccc12	.	.	.	.	18µM	.
CC(C)c1ccc(NC(=O)CN2C(=O)c3ccccc3S2(=O)=O)cc1	?	?	?	.	?	/
O=C(COC(=O)c1ccco1)NCc1ccccc1Cl	.	.	26.9µM	.	.	.
O=C(Nc1ccc2c(c1)OCO2)c1cnn2cccnc12	1.6µM	2.2µM	9.5µM	4.1µM	?	11µM
O=C(OCC(=O)N1CCCCCC1)c1ccc(F)cc1F	3.5µM	.	13µM	.	?	/
CC(/C=C/c1ccccc1F)=N\NC(=O)c1ccccc1	3.16µM	?	16.9µM	?	?	15.8µM
O=C(O)c1ccc(COc2ccc3ccccc3c2)o1	?	?	19µM	?	?	/
SMILES	Rab9 prom act	NPC1 prom act	FLuc counter	ELG1 genotoxic	ELG1 repair inh	SMN2 splice enh
Cc1[nH]c2ccccc2c1/C=N/NC(=O)c1ccccc1	.	.	?	.	?	/
O=C(Nc1cccc(-c2csc(Nc3ccccc3)n2)c1)c1ccccc1	?	?	1.69µM	.	?	/
N=c1oc2c3c4c(cc2cc1C(=O)Nc1ccccc1)CCCN4CCC3	?	?	1.9µM	?	?	10µM
O=C(CSc1nnc(Nc2ccccc2)s1)NC1CCCC1	/	/	/	.	.	/
CC1=C(C(=O)OCc2ccc3c(c2)OCO3)C(c2ccc(O)c([N+](=O)[O-])c2)NC(=O)N1 (configuration not stated)	.	.	.	.	9.2µM	.
CN1C(=O)c2ccccc2Sc2ccc(NC(=O)N3CCN(c4ccc(F)cc4)CC3)cc21	/	/	.	/	/	/
CCC1(CC)Nc2ccccc2C(=O)N1c1ccc(OC)cc1	2.5µM	2µM	11µM	?	?	/
Cc1ccc(C(=O)Cn2nnc(-c3ccccc3)n2)cc1	.	.	19µM	.	.	/
